# DAX1 inh-1: inhibitors of DAX1 repression of SF-1 activated StAR promoter; inhibition, % at 6.8 µM; AID 652010; HEK293T StAR-luciferase reporter, SF-1/DAX-1 repression relief; 370,000 tested, 1.1% active;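 active = inhibition above the mean over all tested compounds plus 3 SD, cut at about 3.6% in these data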;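 note: 0% = DAX-1 cells with DMSO and 100% = cells lacking DAX-1 with DMSO; higher inhibition means more luminescence from relief of DAX-1 repression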
# hcDAF-12 act: activates DAF-12 receptor from parasite H. contortus; activation, % at 6.8 µM; HEK293 hcDAF-12 lit1-tk-luc reporter, luminescence; 0% DMSO, 100% Δ7-dafachronic acid; 370,000 tested, 1.4% active; AID 652067;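 active = activation above the mean of all tested compounds plus 3 SD, cut at about 5.5% in these data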;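 note: 100% = response to 3 µM Δ7-dafachronic acid high control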
# AHR act: activators of human aryl hydrocarbon receptor; AHR-responsive luciferase reporter cells, luminescence; activation, % at 5 µM; 320,000 tested, 2.5% active; in the data active = activation above about 47%;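 note: 0% = vehicle wells and 100% = reference agonist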
# Target sequence (P35869 whole entry, looked up): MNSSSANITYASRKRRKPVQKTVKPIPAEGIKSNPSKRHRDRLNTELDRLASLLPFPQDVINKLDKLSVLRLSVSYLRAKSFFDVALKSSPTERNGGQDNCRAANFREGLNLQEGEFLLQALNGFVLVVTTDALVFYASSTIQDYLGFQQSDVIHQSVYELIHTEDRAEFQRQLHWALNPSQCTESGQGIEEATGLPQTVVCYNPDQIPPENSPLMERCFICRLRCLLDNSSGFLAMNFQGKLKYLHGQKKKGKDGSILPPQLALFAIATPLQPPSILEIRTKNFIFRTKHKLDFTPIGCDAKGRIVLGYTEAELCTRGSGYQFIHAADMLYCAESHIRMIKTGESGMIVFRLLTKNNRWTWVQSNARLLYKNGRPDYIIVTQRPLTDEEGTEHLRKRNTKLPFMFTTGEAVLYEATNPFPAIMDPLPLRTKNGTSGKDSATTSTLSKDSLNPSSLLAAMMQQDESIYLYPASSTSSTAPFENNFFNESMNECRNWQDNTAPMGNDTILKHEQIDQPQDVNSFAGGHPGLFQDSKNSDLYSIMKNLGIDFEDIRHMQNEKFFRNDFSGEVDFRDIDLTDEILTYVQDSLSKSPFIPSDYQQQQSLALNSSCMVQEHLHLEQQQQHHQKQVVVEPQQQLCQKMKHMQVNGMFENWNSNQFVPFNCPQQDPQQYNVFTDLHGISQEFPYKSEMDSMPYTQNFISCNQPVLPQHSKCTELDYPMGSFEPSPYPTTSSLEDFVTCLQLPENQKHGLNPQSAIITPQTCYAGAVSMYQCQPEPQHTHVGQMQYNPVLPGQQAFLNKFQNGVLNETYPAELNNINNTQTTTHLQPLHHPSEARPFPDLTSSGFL
# DAX1 inh-2: inhibitors of human orphan nuclear receptor DAX1 (NR0B1); 340,000 tested, 0.99% active; HEK293 Gal4-DAX1 luciferase reporter, luminescence; inhibition, % at 6.75 µM; P51843; AID 504766;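 active = inhibition above the mean over all tested compounds plus 3 SD, cut at about 4.2% in these data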;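 note: 0% = DAX1-transfected cells with DMSO and 100% = empty-vector control cells with DMSO; inhibition shows as a rise in luminescence from relieved DAX1 repression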
# ssDAF-12 act: activates DAF-12 receptor from parasite S. stercoralis; HEK293 ssDAF-12/GRIP1 lit1-tk-luc reporter, luminescence; % of 3 µM dafachronic acid response; activation, % at 6.8 µM; 370,000 tested, 1% active;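 active = activation above the mean over all tested compounds plus 3 SD, cut at about 0.9% in these data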;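 note: 0% = DMSO-only wells and 100% = 3 µM delta7-dafachronic acid wells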
# hgDAF-12 ag: agonists of H. glycines DAF-12 nuclear receptor | 370,000 tested, 1.8% active | HEK293 GAL4-hgDAF12 UAS-luciferase reporter, agonist luminescence; normalized to butyrate control | activation, % at 6.8 µM;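 active = activation above a cutoff set at the mean of all screened compounds plus 3 SD, cut at about 10% in these data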;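 note: 0% = DMSO wells and 100% = sodium butyrate wells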
# LXR ag: LXR-beta agonism as hcDAF-12 counter-screen | activation, % at 6.8 µM | HEK293 Gal4-LXR tk-luc reporter, luminescence, 24 h; normalized: DMSO 0%, positive control 100% | AID 743027 | 3,400 tested, under 10 active | shares compounds with hcDAF-12 act;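 active = mean percent activation of the reporter above a cutoff set as the average over tested compounds plus their standard deviation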
# hcDAF12 ag: confirmation of H. contortus DAF-12 agonists; shares compounds with hcDAF-12 act; HEK293 hcDAF-12 lit1-tk-luc reporter, luminescence; % of Δ7-dafachronic acid response; activation, % at 6.8 µM; 3,400 tested, 61% active; AID 743032;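 active = mean activation across triplicate tests above the threshold derived from the earlier primary screen, cut at about 5.5% in these data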;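 note: 0% = DMSO only wells and 100% = 3 µM Δ7-dafachronic acid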
# hgDAF12 ag: confirmation of H. glycines DAF-12 agonists | 3,300 tested, 80% active | activation, % at 6.8 µM | HEK293 GAL4-hgDAF12 luciferase reporter, agonist mode; percent of butyrate response | shares compounds with hgDAF-12 ag;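 active = mean activation over triplicate wells above the hit cutoff derived from the earlier primary screen, cut at about 11% in these data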;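 note: 0% = DMSO low control and 100% = 2 mM sodium butyrate high control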
# LXR ag 2: activates human LXR-beta, counter-screen for DAF-12 agonists | 3,300 tested, under 10 active | shares compounds with hgDAF-12 ag | HEK293 Gal4-LXR luciferase reporter, 24 h | activation, % at 6.8 µM;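 active = mean activation of the triplicate above a set limit carried over from the primary screen, none filed active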
# * = called active by the depositor; nt = no result given. The list is not random: actives were taken first. Their share in the collection is about 5.7%.
SMILES,DAX1 inh-1,hcDAF-12 act,AHR act,DAX1 inh-2,ssDAF-12 act,hgDAF-12 ag,hgDAF12 ag,LXR ag 2,others
Cc1ccc(-c2nc3ccc(Cl)cc3n2OC(=O)N(C)C)cc1,2,5,25,1,0,14*,12*,1,
CCOc1ccc(N2C(=O)NC(=O)/C(=C\c3cc(OC)c(OC)cc3[N+](=O)[O-])C2=O)cc1,nt,nt,11,-1,nt,nt,nt,nt,
CCN(CC)c1ccc(C=C2C(=O)N(C)C(=S)N(C)C2=O)o1,0,1,10,1,-2,1,nt,nt,
CC(=NCCc1c[nH]c2ccccc12)c1c(O)n(Cc2ccccc2)c(=O)[nH]c1=O,0,-3,-3,-1,-1,-1,nt,nt,
C#CC[N+]1(C)C2CCC1CC(O)C2 (stereo not given),0,-1,2,0,-1,0,nt,nt,
CC1(C)CN=C(NCc2ccccc2)S1,0,-1,1,1,-1,0,nt,nt,
COc1ccccc1/C=N/N=C(/N)N[N+](=O)[O-],0,0,13,0,-2,16*,1,0,
Clc1ccc2sc(C3CCNCC3)nc2c1,1,2,4,2,0,16*,8,0,
Cc1ccc(-c2nc(N3CCOCC3)s[n+]2-c2ccccc2)cc1,4.0*,12*,2,1,1.5*,15*,8,1,LXR ag=1;hcDAF12 ag=5
COP(=O)(OC)OC=C(Cl)Cl,1,0,nt,nt,-1,-4,nt,nt,
COc1ccc(CN2Cc3cc(-c4ccc(OC)cc4)ccc3-n3nncc3C2)cc1,-2,2,nt,nt,-1,14*,3,0,
CC(C)(C)c1cc([N+](=O)[O-])cc(C(C)(C)C)c1O,-2,-3,-1,nt,-2,-4,nt,nt,
O=C(c1cc2c(s1)-c1ccccc1OC2)N1CCC2(CC1)OCCO2,0,3,3,3,0,14*,19*,1,
NC(Cc1nc2ccccc2[nH]1)c1ccc(Cl)cc1 (stereo not given),3,5,-6,3,1,14*,15*,0,
